Source: PubChem BioAssay
Methyltransferases: Primary Screen for Target Class Profiling of Small Molecule Inhibitors of Methyltransferases; purified enzyme, MTase-Glo SAH luminescence; active compounds read low; calls only at 40 µM; 25,000 tested, 3.9% active; call rule not given here
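Each enzyme was assayed with SAM and its substrate. SAH formation detected by MTase-Glo luminescence; single-point 40 uM screen[…].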
MTase-Glo counter: Counterscreen for Target Class Profiling of Small Molecule Inhibitors of Methyltransferases | shares compounds with Methyltransferases | MTase-Glo coupled enzymes, SAH conversion luminescence, no MTase | Potency, µM (titrated, usually from 57.3 µM), without a hit: at the highest dose activity change, negative = inhibition, usual class: inhibitors | 180 tested, 6% active; active = well fitted inhibition curve with a large enough effect; inconclusive = small, poorly fitted or top-dose-only effect; note: potency is the fitted concentration of half-maximal effect
Active calls of the source: *; i = inactive; ? = inconclusive; + = active, no number; [ ] = remark or other dose. The entries come from a sample that favours hits as a whole. % is set by controls: 0 for no effect and ±100 for the full control effect.

SMILES	Methyltransferases	others
Cc1ccccc1NS(=O)(=O)c1cc2[nH]c(=O)[nH]c2cc1C	i
C=CCn1c(=O)c2ccc(C(=O)NCC(C)C)cc2n2c(=O)n(CC(=O)Nc3ccccc3F)nc12	i
CC(C)NC(=O)Cn1nc2n(C(C)C)c(=O)c3ccc(C(=O)NC4CCCCC4)cc3n2c1=O	i
COc1ccc(CN2C(=O)c3cc(-c4ccc(OC)cc4)nn3CC2(C)C(=O)NCc2ccccc2)cc1 (configuration not stated)	i
COc1cccc(CNC(=O)c2ccc3c(=O)nc4c(-c5ccc(Cl)cc5)n[nH]n4c3c2)c1	i
COc1ccc(NC(=O)C(C)(C)Oc2nn(CC3CC3)c3ccc(CN4CCCC4)cc23)cc1	+	MTase-Glo counter=5%
CCOC(=O)[C@H]1C[C@]2(CCCCNC2=O)N(C(=O)c2cccc(OC)c2)[C@H]1c1ccco1	i
CCn1cc(CN2CCN(C(=O)CCc3ccccc3)CC2)ccc1=O	i
Fc1ccc2c(c1)c1c3n2CCNC3CCC1 (configuration not stated)	i
Cc1cccc(CN2CCCC(C(=O)Nc3cccc(-n4cccn4)c3)C2)n1 (configuration not stated)	i
O=C(Nc1ccc2c(N3CCOCC3)ncnc2c1)c1cccc(Cl)c1	+	MTase-Glo counter=-1%
COc1ccc(CNc2cc3c(cn2)CN(Cc2ccccc2)CCN3)cc1OC	+	MTase-Glo counter=-1%[85.7 µM]
CC1(C(=O)NC2CCCCC2)Cn2c(cc3sccc32)C(=O)N1Cc1ccccc1F (configuration not stated)	i
COC(=O)c1ncn2c1C(=O)N(c1ccc(C)cc1C)C(C)(C(=O)NC1CCCC1)C2 (configuration not stated)	i
CCCn1c(=O)c2ccc(C(=O)NC3CCCC3)cc2n2c(=O)n(Cc3ccc(F)cc3)nc12	i
COc1cccc(CNC(=O)CNC(=O)C2(C)Cn3c(cc4ccccc43)C(=O)N2C)c1 (configuration not stated)	i
COC(=O)C1=CO[C@@H](O[C@@H]2O[C@H](CO)[C@@H](O)[C@H](O)[C@H]2O)[C@@H]2C(COC(C)=O)=C[C@H](O)[C@H]12	i
C/C=C/c1ccc2oc(-c3ccc(O)c(OC)c3)c(C)c2c1	i
CC(C)OCCCn1c(=O)c2ccccc2n2c(SCc3ccc(Cl)cc3)nnc12	i
Cc1ccccc1CN1CC(=O)N(Cc2ccc(F)cc2)c2ccccc2S1(=O)=O	i
CC(=O)OC/C(=C/C(=O)O)CC[C@@H]1C(C)=CC(=O)[C@@H]2C(C)(C)CCC[C@@]12C	+
CC1CCC(NC(=O)C2(C)Cn3c(ccc3-c3ccco3)C(=O)N2Cc2ccc(F)cc2)CC1 (configuration not stated)	i
CCCNC(=O)c1cc2n(n1)CC(C)(C(=O)NC1CCCCCC1)N(C)C2=O (configuration not stated)	i
CC1CC(C)CN(C(=O)Cn2c(=O)oc3cc(S(=O)(=O)NC4CCCC4)ccc32)C1 (configuration not stated)	i
Cc1ccc2nc(CN(C)C(=O)C3CCC(=O)N(C4CCCCCC4)C3)[nH]c2c1 (configuration not stated)	+	MTase-Glo counter=-1%
SMILES	Methyltransferases	others
COc1cc2ncnc(-n3nc(-c4ccccn4)nc3N)c2cc1OC	i
CC12CCC3c4ccc(O)cc4CCC3C1CCC2OC1OC(C(=O)O)C(O)C(O)C1O (configuration not stated)	i
COc1ccccc1CNC(=O)C1(C)Cn2nc(-c3ccccc3)cc2C(=O)N1c1ccc(C)cc1 (configuration not stated)	i
CCN(CC)CCN1C(=O)c2ccc(-c3ccco3)n2CC1(C)C(=O)NC1CCC(C)CC1 (configuration not stated)	i
Cn1c(=O)c2[nH]cnc2n(C)c1=O	i
CCCN1C(=O)c2ccc(-c3ccco3)n2CC1(C)C(=O)NC1CCCCCCC1 (configuration not stated)	i
CC(C)Cn1c(=O)c2ccc(C(=O)NC(C)C)cc2n2c(SCC(=O)c3ccc(F)cc3)nnc12	i
Cc1cc(-c2cc3c(cn2)N(C)CCN(C)C3)ccn1	+	MTase-Glo counter=-4%[114 µM]
CCCCNC(=O)c1cc2n(n1)CC(C)(C(=O)NCc1ccc(C)cc1)N(C)C2=O (configuration not stated)	i
C[C@@H]1C(=O)O[C@H]2[C@H]1CC[C@@]1(C)C(=O)C=C[C@@](C)(O)[C@H]21	i
O=C(CCc1nnc2n(Cc3ccc(F)cc3)c(=O)c3ccccc3n12)NCc1ccccc1Cl	i
CN1CCN(C)c2cnc(-c3cnn(Cc4ccccc4)c3)cc2C1	+	MTase-Glo counter=4%[85.7 µM]
CCCn1c(=O)c2ccc(Cl)cc2n2c(=O)n(CC(=O)Nc3ccc(CC)cc3)nc12	i
CN(C)S(=O)(=O)c1ccc2c(c1)/C(=C/c1cc3c([nH]1)CCCC3)C(=O)N2	i
COC(=O)[C@@H]1Cc2ncn(Cc3ccc(Cl)cc3)c2CN1CCCc1ccccc1	+	MTase-Glo counter=11µM*
CCCCNC(=O)c1cccc(-c2cc(N3CCN(C)CC3)nc(N)n2)c1	+	MTase-Glo counter=-1%
COc1cc(C2Oc3c(O)cc(CCCO)cc3C2CO)ccc1O[C@H]1O[C@H](C)[C@@H](O)[C@H](O)[C@@H]1O (some centres not stated)	i
O=C(CC1CCCC1)N1CCC(Nc2cccnc2)C1 (configuration not stated)	+	MTase-Glo counter=-6%
CCn1c(=O)n(CC)c2cc(S(=O)(=O)N3CCC(Cc4ccccc4)CC3)ccc21	i
CC1(C(=O)NC2CCCCCCC2)Cn2c(cc3occc32)C(=O)N1Cc1cccnc1 (configuration not stated)	i
CCS(=O)(=O)N1CCC2(CC1)CN(c1cccc(F)c1)C2c1ccccc1 (configuration not stated)	i
CC(C)CNC(=O)c1ccc2c(=O)n(CC(C)C)c3nn(CC(=O)c4ccccc4)c(=O)n3c2c1	i
COc1cccc2c1OCCCN(c1cc(C3CC(O)C3)nc(N)n1)C2 (configuration not stated)	+	MTase-Glo counter=-2%
CC(=O)NC(Cc1ccccc1)C(=O)NC(C(=O)O)C(C)C (configuration not stated)	i
COc1ccc(-c2cc3n(n2)CC(C)(C(=O)NCc2ccccc2OC)N(C2CC2)C3=O)cc1 (configuration not stated)	i
SMILES	Methyltransferases	others
CC(C)Cn1c(=O)c2ccc(C(=O)NC3CCCCC3)cc2n2c(=O)n(CC(=O)NC(C)(C)C)nc12	i
COC(=O)c1cc2n(n1)CC(C)(C(=O)NC1CCCCC1)N(Cc1ccc(C)cc1)C2=O (configuration not stated)	i
COc1ccnc(-c2nnc3ccc(Nc4cc(OC)c(OC)c(OC)c4)nn23)c1	+	MTase-Glo counter=-4%[85.7 µM]
CC1CCCC(NC(=O)C2(C)Cn3c(nc4ccccc43)C(=O)N2Cc2ccco2)C1C (configuration not stated)	i
CSc1cccc(NC(=O)c2cc3n(n2)CC(C)(C(=O)NC2CCCCCC2)N(C)C3=O)c1 (configuration not stated)	i
COc1cccc(CN2C(=O)c3ccc(-c4ccco4)n3CC2(C)C(=O)NC2CCCCC2)c1 (configuration not stated)	i
C=CC(C)(CC/C=C(\C)CC/C=C(\C)CC(O)/C=C(\C)C(=O)O)O[C@@H]1O[C@H](CO)[C@@H](O)[C@H](O)[C@H]1O[C@@H]1O[C@H](CO)[C@@H](O)[C@H](O)[C@H]1O (some centres not stated)	i
CCCC1c2ccc(C)n2CCN1C(=O)Nc1cc(OC)cc(OC)c1 (configuration not stated)	i
COc1ccc(CNC(=O)c2ccc3c(=O)nc4c(-c5ccccc5F)n[nH]n4c3c2)cc1	i
